From PubChem
The list is not random: actives were taken first. Their share in the collection is about 2.8%.
IP6K1 inhibitor: Primary qHTS assay for small molecule inhibitors of Inositol hexaphosphate kinase 1 (IP6K1); activity change, % (series mostly up to about 58 µM); 140,000 compounds, 0.81% hits; IP6K1 kinase, ADP-Glo luminescence, 2 h; hits give low values; Inositol hexakisphosphate kinase 1 (Homo sapiens), Q92551; in the data active = activity change below about -25%; also: % is scaled to controls: 0 for no effect and ±100 for the full control effect
Target sequence (Q92551 whole entry, looked up): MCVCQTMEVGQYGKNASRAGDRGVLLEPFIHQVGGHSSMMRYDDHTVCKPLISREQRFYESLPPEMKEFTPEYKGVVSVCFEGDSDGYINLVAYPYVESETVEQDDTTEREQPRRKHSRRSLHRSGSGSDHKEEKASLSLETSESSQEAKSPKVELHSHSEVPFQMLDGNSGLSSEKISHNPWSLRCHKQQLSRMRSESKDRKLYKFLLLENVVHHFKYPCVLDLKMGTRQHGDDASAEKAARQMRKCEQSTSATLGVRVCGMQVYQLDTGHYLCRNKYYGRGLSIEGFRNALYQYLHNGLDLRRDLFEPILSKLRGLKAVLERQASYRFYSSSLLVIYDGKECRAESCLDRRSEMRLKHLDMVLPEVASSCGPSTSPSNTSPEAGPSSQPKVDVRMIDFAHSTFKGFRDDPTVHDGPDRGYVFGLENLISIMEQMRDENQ
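ADP-Glo luminescence measures ADP made by human IP6K1 during a 2 h RT reaction with ATP/IP6 (mix at 1.3 mM/130 uM); top library doses 57.5 and 19.1 uM final.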
KDM5B inhibitor: Primary screen for KDM5B Histone Demethylases FDH-coupled qHTS | AID 1347165, 2019 | 220,000 compounds, 2.6% hits | Potency, µM (top dose mostly 57.7 µM), usual class: inhibitors | KDM5B demethylase, FDH-coupled NADH fluorescence (FDH is formaldehyde dehydrogenase) | Lysine-specific demethylase 5B (Homo sapiens), Q9UGL1; active = well fitted inhibition curve with a large enough effect; inconclusive = small, poorly fitted or top-dose-only effect; inactive = no such curve, though single readings can be large or run the other way; also: potency is read from the fitted curve at half-maximal effect; 0% is about no effect; nearly all actives have a fitted effect of over 70% in size
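Coupled FDH/NAD⁺ fluorescence readout. KDM5BΔAP 200 nM final; compound titration, 10 min RT preincubation; substrate mix 12.5 µM H3K4me3, 25 µM 2-OG, 50 µM Fe(II), 100 µM ascorbate, 0.25 mM NAD⁺, 0.25 U/mL FDH; ΔRFU over 30 min.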
* = called active by the depositor; i = inactive; ? = inconclusive; . = not tested or not shown.

SMILES | IP6K1 inhibitor | KDM5B inhibitor
CC(NC(=O)CSc1nc(CN2CCOCC2)nc2ccccc12)c1ccccc1 (stereo not drawn) | . | i
Cn1nc(C(=O)OCCOc2ccc(C#N)cc2)c2ccccc2c1=O | . | i
CCc1nc2c(c(-c3ccc(OC)cc3)n1)CN(C(=O)c1ccc3c(c1)OCO3)CC2 | 4 | ?
CN(C)C[C@@H]1CN(c2ccccn2)C[C@H]1NC(=O)c1ccsc1 | 0 | 22µM*
CCN(CCC(F)(F)F)C(=O)NCc1cccc2cccnc12 | . | i
CC(C)N1CCN(C(=O)c2cc3c(=O)[nH]c(-c4ccccc4)cn3n2)CC1 | -14 | 25µM*
COCC(=O)N1CCCN(c2nc3ncccc3o2)CC1 | -8 | 28µM*
COc1ccccc1CC(=O)NCC(=O)N1CCN(c2ccccn2)CC1 | 7 | 25µM*
CCOc1ccc(-c2cc3c(=O)n(CC(O)c4ccc(C(C)C)cc4)ccn3n2)cc1 (stereo not drawn) | -6 | ?
O=C(Cc1ccc(F)cc1)NCc1nnc2ccc(-c3ccc(Cl)cc3)nn12 | 14 | ?
COc1ccc(-c2cc3c(cn2)CN(Cc2ccccc2)CCN3)cc1OC | -13 | 32µM*
CCn1c2ccccc2c2cc(CN3CCN(Cc4cc(OC)c(O)c(OC)c4)CC3)ccc21 | -20 | ?
Cn1ncc2c(C(=O)N3CCC(C#N)CC3)cc(-c3cccc(F)c3)nc21 | 13 | .
O=C(c1cccc(F)c1)N1CCC2(CC1)N=C(c1ccccc1)NO2 | 5 | i
OC[C@@H]1O[C@H](CNCc2cccc(Cl)c2)[C@H](N2CCN(c3ccc(F)cc3)CC2)[C@@H]1O | 5 | ?
O=C(NCCc1nccc(-c2ccccc2)n1)C1NCCc2[nH]cnc21 (stereo not drawn) | 10 | i
COc1cc(C)c(Cc2cnc(N)nc2N)cc1OC | 23 | .
COc1ccc(C(=O)Nc2nnc(-c3ccccc3Br)s2)cc1OC | . | i
COc1ccc(F)cc1-c1ccc(CN2CCCCC2C(=O)NCc2cccnc2)cc1 (stereo not drawn) | 5 | .
Cn1nccc1C(=O)NCC1Cn2cccc2CN1Cc1ccccc1 (stereo not drawn) | -3 | 22µM*
COc1cccc(N2C(=O)NC(=NC3CCCC3)C23CCCN(CC2CCCCC2)C3)c1 (stereo not drawn) | -21 | i
Cc1cc(C)c2oc(C(=O)Nc3nnc(SCc4ccccc4F)s3)cc(=O)c2c1 | . | i
CC(=O)N1CCC(C(=O)NCc2nnc3ccc(-c4ccc(C)cc4)nn23)CC1 | -16 | 32µM*
CCC(=O)N1Cc2ccccc2CC2(CCCN(CC3CCNC3)C2)C1 (stereo not drawn) | 0 | i
COc1cc(F)ccc1-c1ccnc2nc(C3CCCO3)nn12 (stereo not drawn) | -8 | 28µM*
SMILES | IP6K1 inhibitor | KDM5B inhibitor
CN(C)CC(O)c1cc2n(n1)CCCN(C(=O)c1cccn1C1CC1)C2 (stereo not drawn) | 17 | i
Cc1cccc2c1NC(=O)C2(O)c1c[nH]c2ccccc12 (stereo not drawn) | . | i
O=C1CC2(CCN(S(=O)(=O)c3cccs3)CC2)Oc2ccccc21 | 3 | 18µM*
CN(Cc1ccccc1)C(=O)c1ccc2c(c1)NC(C)(CCCCN1CCOCC1)CO2 (stereo not drawn) | -5 | ?
CCOc1ccc(S(=O)(=O)N(C)CC(=O)N2CCN(C)CC2)cc1C | . | i
O=C(NC1CCN(c2ccc3nnc(-c4ccccc4)n3n2)C1)C1CC1 (stereo not drawn) | -6 | .
CCCOCCNC(=O)c1c(C)noc1-c1cccs1 | -9 | 25µM*
CC1(C)CCC2=C(C1=O)C(c1ccc(O)cc1)C1=C(CCC(C)(C)C1=O)O2 | . | i
O=C(CCc1nc2ccc(Cl)cc2[nH]1)N1CCc2nc3cc(-c4ccccc4)[nH]n3c(=O)c2C1 | 11 | 22µM*
N#Cc1cccc(-c2ccnc(N[C@H]3CO[C@H]4[C@@H]3OC[C@@H]4NC(=O)N3CCOCC3)n2)c1 | -6 | 32µM*
Cc1ccc(/C=C/C(=O)NCC(C)C)cc1 | . | i
CC(C)Cn1ccc2c(NC(=O)C[C@H]3NC(=O)c4ccccc4NC3=O)cccc21 | 16 | i
CCC(C)Nc1ncnc2c1CN(C1CCNCC1)C(=O)CN2C (stereo not drawn) | 1 | 35µM*
Cn1ncc2c(C(=O)NCc3cccnc3)cc(-c3cccc(C(F)(F)F)c3)nc21 | 2 | .
CCOc1ccccc1CNC(=O)c1cc(NC(C)=O)cc2nc(C)ccc12 | 14 | 14µM*
COc1ccccc1-c1ccc(C(=O)N2CCC(C(=O)NC(C)C)CC2)cc1 | 18 | .
CCc1noc(-c2cccn3c(CNC(=O)c4cccc(N(C)C)c4)nnc23)n1 | 9 | i
CC(C)/C=N/NC(=O)CCCCC(=O)N/N=C/C(C)C | . | i
Cc1nn(CC(=O)NC(C)(C)C)c(C)c1S(=O)(=O)N1CCCC(C(=O)N2CCN(C)CC2)C1 (stereo not drawn) | . | i
Cn1ncc2c(NCCc3cn4ccccc4n3)nc(C3CCCC3)nc21 | 17 | 20µM*
O=C(O)CC(O)(c1ccccc1)c1ccccc1 | . | i
CC(C)CN1CCC[C@H]1c1nc(-c2ccnc(NS(C)(=O)=O)c2)no1 | 3 | 35µM*
CC(C)Nc1cc(-c2c[nH]c(C(=O)N[C@H](CO)c3cccc(Cl)c3)c2)c(Cl)cn1 | -19 | .
CCCc1noc(-c2cccn3c(CNC(=O)c4ccco4)nnc23)n1 | -3 | 25µM*
CN(C)Cc1nnc(C2CC(NC(=O)c3nc4ccccc4[nH]3)C2)n1C (stereo not drawn) | 21 | 22µM*
SMILES | IP6K1 inhibitor | KDM5B inhibitor
CCN1CCCC1CNC(=O)c1ccc2nc(C)c(C)nc2c1 (stereo not drawn) | . | i
Cc1ncc(C(=O)NCc2ccc3[nH]c(-c4ccccc4F)c(C)c3c2)c(C)n1 | -4 | 20µM*
COc1ccc(-c2nc(C3CC3)nc3c2CCN(Cc2ccc(F)cc2)CC3)cc1 | 5 | ?
CC(=O)NCC(=O)N1CCCn2cc(-c3cccc(C#N)c3)nc21 | 10 | i
CCc1ccccc1-n1nc(-c2c(C)nc3scc(CC(=O)NCc4ccco4)n3c2=O)cc1C | 6 | 28µM*
Cc1ccc2oc(-c3ccc(NC(=O)c4ccc(C)c([N+](=O)[O-])c4)cc3)nc2c1 | . | i
Cc1cccc(C(=O)NC2CCSC2=O)c1 (stereo not drawn) | . | i
CCC(C(=O)NCc1nnc2c(-c3nc(C)no3)cccn12)c1ccccc1 (stereo not drawn) | 15 | 32µM*
COc1ccc(Cl)cc1NC(=O)C(=O)c1c[nH]c2ccccc12 | . | i
O=C(CCc1ccc(O)cc1)NNC(=S)NCCc1ccccc1 | . | i
CC(C)N(CC1CC1)C(=O)CC1COc2ccc(C(=O)N(C)C)cc2N1C (stereo not drawn) | 7 | ?
O=C(Nc1nccs1)c1ccc2c(c1)OCCN(CCC(F)(F)F)C2 | -3 | i
CC(=O)N1CCCC(C(=O)NCCc2csc(-c3ccncc3)n2)C1 (stereo not drawn) | 4 | 22µM*
Cc1ccc(-n2c(C)nnc2SC(C)C(=O)Nc2cc(C)on2)cc1 (stereo not drawn) | . | i
CCCCn1nc(C(=O)Nc2nc(-c3cccs3)cs2)c2ccccc2c1=O | . | i
COC(=O)c1ccc(COc2ccccc2/C=N/O)cc1 | . | i
Cc1ccc(-n2nnnc2SCC(=O)Nc2ccc(N3CCOCC3)cc2)cc1C | . | i
